Compound activity as filed in PubChem BioAssay.
Cruzain noTriton = qHTS Assay for Promiscuous and Specific Inhibitors of Cruzain (without detergent). Cruzipain (Trypanosoma cruzi), P25779. purified cruzain, Z-FR-AMC fluorescence, no detergent. Potency, µM, actives largely listed as inhibitors. actives 2.3% (n = 200,000). AID 1476, 2009; further: nearly all actives have a fitted effect of over 40% in size
Target sequence (P25779 123-467 limits assumed): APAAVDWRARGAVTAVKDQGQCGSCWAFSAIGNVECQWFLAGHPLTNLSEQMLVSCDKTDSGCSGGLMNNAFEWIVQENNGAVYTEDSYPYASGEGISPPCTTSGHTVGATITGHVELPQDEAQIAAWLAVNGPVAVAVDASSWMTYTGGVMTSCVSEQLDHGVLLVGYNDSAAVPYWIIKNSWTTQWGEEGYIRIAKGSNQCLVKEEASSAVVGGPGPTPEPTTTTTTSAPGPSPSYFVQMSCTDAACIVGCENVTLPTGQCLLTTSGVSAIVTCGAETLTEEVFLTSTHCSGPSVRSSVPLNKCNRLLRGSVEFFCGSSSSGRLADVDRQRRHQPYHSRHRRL
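Detergent-free condition (0.00005% Triton X-100) in acetate buffer pH 5.5 with DTT. 1.5 nM enzyme and compound were pre-mixed 15 min, then 2 uM Z-FR-AMC substrate added; reaction progress from fluorescence change between first and third reads (60 s).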
Cruzain inh Det = qHTS Assay for Promiscuous and Specific Inhibitors of Cruzain (with detergent); purified cruzain, Z-FR-AMC fluorescence, 0.01% Triton; Potency, µM, hits mostly inhibitors; actives 0.43% (n = 200,000); further: nearly all actives have a fitted effect of over 40% in size
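Compounds were screened in titration against cruzain (1.5 nM) with 0.01% Triton X-100 to counter colloidal aggregation. Activity was the AMC fluorescence increase over 60 s after adding 2 uM Z-FR-AMC at pH 5.5.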
Large screens that a line does not name were inactive; ! = not active in a repeat. An excerpt weighted towards active compounds, which were near 2.5% of everything screened. The call rests on the fitted dose curve; in most records, active means well fitted curve in the direction sought with a large enough effect; inconclusive means small, poorly fitted or top-dose-only effect, or another doubt; inactive means no such curve, though single readings can be large; an effect the other way counts as inactive or inconclusive.

CCc1ccc(NC(=O)Cn2c(=O)n(Cc3nc(-c4ccccc4)no3)c(=O)c3cc4c(cc32)OCO4)cc1	Cruzain noTriton 16µM
N#Cc1c(-c2cccnc2)c2c([nH]c1=S)CCCC2	none
COc1ccccc1-c1ccc2ncnc(NCc3cnc(C)cn3)c2c1	none
O=S(=O)(c1ccc(Cl)cc1)n1ccc(-c2cccc(OCc3c(F)cccc3Cl)c2)n1	Cruzain noTriton 20µM
Nc1nc2nccc(-c3ccc(Cl)cc3)n2n1	Cruzain inh Det 25µM
Cc1cc(C)cc(NC(=O)c2cc3c(=O)n(Cc4ccco4)ccc3nc2C)c1	none
COc1ccc(OC)c(-c2cn(S(=O)(=O)c3ccccc3)nc2N)c1	none
Cc1ccc(Cl)cc1NS(=O)(=O)c1ccc2c(c1)NC(=O)CCS2	none
O=C(Cc1ccc(S(=O)(=O)N2CCCC2)s1)Nc1nc2c(s1)CCCC2	Cruzain noTriton 20µM
O=C(Cn1c(=O)n(-c2ccc(F)c(Cl)c2)c(=O)c2sc3ccccc3c21)NC1CCCC1	none
O=C(c1cc(-c2cccs2)nc2ccccc12)N1CCN(S(=O)(=O)c2ccccc2)CC1	Cruzain noTriton inconclusive
Cc1cc(-c2ccc(Cl)cc2)n2nc(N)nc2n1	none
CCc1ccc(-n2c(N3CCN(c4cccc(C)c4C)CC3)nc3ccccc3c2=O)cc1	Cruzain noTriton inconclusive
Cc1ccc(CNC(=O)Cc2coc3cc(C)cc(C)c23)cc1	none
Cc1ccc2c(c1)-c1c(ssc1=S)C(C)(C)N2C(=O)CSC1=NCCS1	Cruzain noTriton inconclusive
Cc1cc(C(=O)CSc2nnc(-c3ccccc3)o2)c(C)n1CC1COc2ccccc2O1 (centres undefined)	Cruzain noTriton 20µM
O=C(NC1c2ccccc2-c2ccccc21)c1ccco1	none
COc1cccc(/C=N/NC(=O)CC2C(=O)NN=C2C)c1OC (centres undefined)	none
COC(=O)c1c(NC(=O)C2SC(=NC3CCCCC3)C(C(N)=O)=C2N)sc2c1CCCC2 (centres undefined)	Cruzain noTriton 7.94µM
O=C(NCCc1ccccc1)c1ccc2nc(-c3ccco3)c(-c3ccco3)nc2c1	Cruzain noTriton inconclusive, Cruzain inh Det 16µM
CCOC(=O)Nc1cc(C)ccc1OC	none
O=C(O)CC[C@]1(C(=O)O)CCC(=O)c2ccccc21	none
COc1cc(NC(=O)COC(=O)CNC(=O)c2ccc(Cl)cc2)c(C)cc1[N+](=O)[O-]	Cruzain noTriton 10µM, Cruzain inh Det 12.6µM
Cc1csc(NC(=O)CSc2nnc(NC(=O)COc3ccc(Cl)cc3)s2)n1	Cruzain noTriton 5.01µM
CCc1ccc(S(=O)(=O)c2cnc3ccc(OC)cc3c2N2CCCC(C)C2)cc1 (centres undefined)	none
Cc1ccc(Cl)c(OCC(=O)Nc2ccc3c(c2)OCCO3)c1	none
CN(C)/C=C(\C=N\OCc1ccc(Cl)cc1Cl)C(=O)Nc1ccc(Cl)c(Cl)c1	Cruzain noTriton 20µM
COc1ccccc1NC(=O)c1cc(S(=O)(=O)N2CCN(c3ccccc3Cl)CC2)ccc1F	Cruzain noTriton 10µM
O=C(OCC(=O)c1ccc(Cl)cc1Cl)c1ccc2c(c1)C(=O)N(c1cccc3ncccc13)C2=O	Cruzain noTriton 20µM
COc1cc(OC)c(OC)cc1CN1CCc2nc(N3CCN(c4ccccc4F)CC3)ncc2C1	none
Cc1ccccc1C(=O)N(Cc1ccc(N(C)C)cc1)Cc1ccco1	none
O=C(NC1CCCc2ccccc21)c1cccc(S(=O)(=O)N2CCN(c3ccccc3)CC2)c1 (centres undefined)	Cruzain noTriton inconclusive
O=C(Nn1c(O)c(C=C2N=c3ccccc3=N2)sc1=S)c1ccccc1Cl	none
COc1ccccc1NS(=O)(=O)c1cc([N+](=O)[O-])ccc1N/N=C/c1c[nH]c2ccccc12	Cruzain noTriton 10µM
O=c1[nH]c2ccc(NS(=O)(=O)c3ccc(F)cc3)cc2s1	none
Cc1cc(=O)oc2cc(OCc3ccc(C(=O)N4CCN(c5ccc([N+](=O)[O-])cc5)CC4)cc3)ccc12	Cruzain noTriton 13µM
Cc1ccc(NC(=O)CSc2ncc(S(=O)(=O)c3ccc(C(C)C)cc3)c(=O)[nH]2)cc1C	none
O=C(Nc1nnc(COc2ccc(F)cc2)s1)c1cccs1	Cruzain noTriton 25.1µM
COc1ccc(C(=O)c2sc(Nc3cccc(OC)c3)c(C(=O)Nc3cccc(C)c3C)c2N)cc1	Cruzain noTriton 6.3µM
Cc1cc(F)c(Nc2ncnc3cc(OCc4ccccc4)ccc23)cc1O	Cruzain noTriton inconclusive
CCn1c(CNC(=O)C23CC4CC(CC(C4)C2)C3)nnc1SCC(=O)Nc1ccc(C)cc1	Cruzain noTriton inconclusive
COc1ccccc1Nc1nc(-c2cccc(N3C(=O)c4ccccc4C3=O)c2)cs1	Cruzain noTriton 7.9µM
CC(C)c1ccc(C(O)(C(=O)O)c2ccc(C(C)C)cc2)cc1	none
CC(=O)Nc1nonc1-c1nnc(SCC(=O)Nc2ccc(F)cc2F)n1-c1ccccc1	none
O=C(N/N=C/c1ccc[nH]1)c1ccccc1[N+](=O)[O-]	none
Cc1ccc2c(c1)sc1nc(=O)n(-c3ccc(Cl)c(Cl)c3)c(=O)n12	Cruzain noTriton 20µM!
CNC(=O)c1cnc2sc(N3CCC(C)CC3)nn2c1=O	none
CCc1ccc(CNC(=O)c2ccc3nc(C(C)C)oc3c2)cc1	none
O=C(c1cc(C(F)(F)F)cc(C(F)(F)F)c1)N1CCC2(CC1)CN(Cc1ccccc1)C2	none
COc1ccccc1OCC(=O)NCCc1nc2ccccc2[nH]1	Cruzain noTriton 13µM, Cruzain inh Det 16µM
Cc1cc(Cl)ccc1OCC(=O)O	none
NC(=O)CC[C@H](NC(=O)c1ccc(F)cc1)C(=O)OCC(=O)Nc1ccc(N2CCOCC2)cc1	Cruzain noTriton inconclusive, Cruzain inh Det 25µM
Cc1cc(Cl)ccc1Nc1sc(C(=O)c2cc3cc(Cl)ccc3o2)c(N)c1C#N	Cruzain noTriton inconclusive
CC1=N/C(=C/c2ccc([N+](=O)[O-])cc2)C(=O)N1c1ccc(Cl)cc1Cl	none
OCCN[C@@H]1c2cc(Cl)ccc2-c2c(Cl)cc(Cl)cc21	none
NC[C@@H](Cc1ccccc1)P(=O)(O)O	none
CCOC(=O)c1cc2c(=O)n3ccccc3nc2n(Cc2ccco2)c1=NC(=O)c1cccc(C)c1	none
CCOC(=O)C1=C(CN2CCC(C(=O)OCC)CC2)NC(=O)NC1c1ccc(Cl)cc1 (centres undefined)	none
CC(C)(C)OC(=O)N1CCC(c2c(C(=O)Nc3ccc4c(c3)OCCO4)cnn2-c2ccc(F)cc2)CC1	none
Cc1nn(-c2ccccc2Cl)c(Cl)c1/C=N/Nc1nc2ccccc2s1	Cruzain noTriton 13µM
COc1ccccc1C(=O)Nc1ccc2c(c1)nc(CCNC(C)=O)n2C	none
O=C(CSc1nnc(-c2ccco2)o1)c1ccc(F)c(F)c1	none
Cc1ccc(S(=O)(=O)Nc2ccc(S(=O)(=O)N3CCCC3)cc2)cc1	none
